52 molecules from PubChem BioAssay AID1458 (National Center for Advancing Translational Sciences (NCATS), 2008) can be followed below.

The campaign covered roughly 210,000 compounds. About 5,900 (2.8%) were called active. About 5% were inconclusive and are not listed. The call rests on the fitted dose curve; in most records, active means well fitted activation curve with a large enough effect; inconclusive means small, poorly fitted or top-dose-only effect; inactive means no such curve, though single readings can be large or run the other way. The list comes from a sample in which actives are over-represented; it also holds similar structures and randomly drawn compounds. Entries that show only a call come without a potency.
Potency means the concentration at half of the fitted maximal effect.

The experiment can be described thus: qHTS Assay for Enhancers of SMN2 Splice Variant Expression. Further: nearly all actives have a fitted effect of over 55% in size. The following applies: HEK293 SMN2-luciferase splicing reporter, luminescence, 30-36 h; series mostly up to 46.1 µM. From the text: NIH Chemical Genomics Center [NCGC] NIH Molecular Libraries Probe Production centers Network [MLPCN] MLPCN Grant: R03 MH084179-01 Assay Submitter (PI): Elliot Androphy NCGC Assay Overview: Spinal muscular atrophy (SMA) is caused by insufficient levels of the survival motor neuron protein SMN. The SMN locus on chromosome 5q13 contains two inverted copies of SMN called SMN1 and SMN2 which are 99% identical at the amino acid level. SMN1 is a fully functional protein and SMN2 skips exon 7 90% of the time. Skipping of exon 7 produces non-functional protein product. 10% of the SMN2 protein includes exon 7 and is fully functional. In the SMA disease state, mutations in the SMN1 locus are the cause of the disease state. Because only 10% of SMN2 is of the fully functional form, it is not sufficient to overcome the deficiency produced by the loss of the SMN1 product. A therapy that either increase the amount of SMN2 product made or to increase the inclusion of exon 7 has been proposed for the treatment of SMA. We have designed an assay to identify small molecules that can increase the amount of functional SMN2 product by appending a luciferase reporter gene after the native SMN2 gene, such that inclusion of exon 7 in the expressed product places the luciferase sequence in frame, thus generating functional luciferase enzyme.
NCGC Assay Protocol Summary: This screen utilizes a luciferase reporter gene assay, combining the promoter and splicing based cassettes in tandem with the major portion of the native SMN2 cDNA, and then transfected into HEK293 cells. Compounds that increase luciferase signal presumably enhance expression of the functional SMN2 splice variant. Passaging media contained DMEM w/ glutamax (+phenol red) 10% FCS, 1x pen/strep, 200 ug/ml hygro, 1x sodium pyruvate. Assay media contained DMEM w/ glutamax (-phenol red) 10% FCS, 1x pen strep, 1x pyruvate Sequence, Parameter, Value, Description (1) Cells, […], 2000 cells/well, 1536 TC treated White solid bottom plate (2) Time, 10-12 hours, 37C 5% CO2 (3) Compound, 23 nl, MLSMR Library (4) Control Compound, 23 nL, Sodium butyrate st 4.5mM (final) conc (5) Time, 30-36 hours, 37C 5% CO2 (6) Reagent, 3 ul, One Glo (TM) from Promega (7) Time, 5-15 minutes, Room temp (8) Detector, Viewlux: luminescent read, 60 second integration, high speed 2x binning Keywords: Spinal muscular atrophy, SMA, SMN2, high throughput screening, MLSMR, MLPCN, NIH Roadmap, qHTS and NCGC
In general terms: In qHTS, concentration-response curves come from the screen itself.
Consider `COC(=O)c1ccccc1NC(=O)Cn1c(=O)n(-c2cccc(C(F)(F)F)c2)c(=O)c2c(C)c(C)sc21`, for which the Potency result was “inactive”.

As to `c1csc(-c2nc(-c3ccncc3)no2)c1`, the Potency was 15.8 µM (active). For `COc1ccc(N(CC(=O)NCCc2ccc(Cl)cc2)S(=O)(=O)c2c(C)nn(C)c2C)cc1`, the Potency entry is “inactive”. On to `CCNC(=O)CC1C(=O)N(c2ccc(F)cc2)C(=O)N1Cc1ccc(C)cc1` (configuration not stated), for which the Potency entry is “inactive”. As for `Cc1cc(-c2ccccc2)n2nc(-c3ccccc3)cc2n1`, the Potency result was “inactive”.

With `Cc1csc2nc(COc3ccc(NC(=O)COc4ccccc4)cc3)cc(=O)n12`, the Potency entry is “inactive”.

Consider `Cc1ccc(-c2nc3ccccc3[nH]2)cc1N`, for which the Potency is 3.16 µM (active). For the molecule `CC(=NCC1CCCO1)c1c(O)[nH]c(=O)[nH]c1=O` (configuration not stated), the Potency entry was “inactive”. For the molecule `CCOC(=O)C1CCCN(C(=O)Cn2ncc3c(C)n(Cc4ccc(F)cc4)c(C)c3c2=O)C1` (configuration not stated), the Potency result is “inactive”. For `COc1cc(SC)ccc1C(=O)Nc1nc(C)cs1`, the Potency entry is “inactive”. With `CCC(=O)Nc1cccc(NC(=O)c2cccnc2)c1`, the Potency entry is “inactive”. With `Cn1c(=O)c2c(nc(NCCc3ccccc3)n2Cc2ccccc2Br)n(C)c1=O`, the Potency entry was “inactive”. `CSCc1ccc(C(=O)Nc2cc(C)cc(C)c2)cc1`: the Potency is 12.6 µM (active). For `COc1cccc(-c2cc(C(=O)N3CCN(c4ccccc4OC)CC3)no2)c1`, the Potency result is “inactive”. In the case of `O=C1OC(C(=O)Nc2cccc(Br)c2)Cc2ccccc21` (configuration not stated), the Potency result was “inactive”. For the molecule `CC(=O)Nc1ccccc1NC(=O)c1cc(C)cc(C)c1`, the Potency result is “inactive”. Then `COc1ccc(-n2ncc3c(N4CCCc5ccccc54)ncnc32)cc1`, with “inactive”. Then `Cc1ccc(-n2nc(C)c(C(=O)O)c2-n2cccc2)cc1`, with “inactive”. In the case of `CCC(=O)Nc1sc(C(=O)Nc2ccccc2)c(C)c1C(=O)OC`, the Potency is 3.55 µM (active). Turning to `CNC(=S)N1N=C(c2ccccc2)CC1c1ccc(Br)cc1` (configuration not stated), the Potency entry is “inactive”. Then `O=C(Nc1nnc(C2CC2)s1)c1ccccn1`, with 2.82 µM (active); and `COc1cc2ccccc2cc1C(=O)Nc1cccc(-c2nc3ccccc3o2)c1`, with “inactive”. `Cc1ccccc1OCC(=O)Nc1c(C(=O)Nc2ccccc2F)oc2ccccc12`: the Potency result is “inactive”.

On to `Cc1ccc(NC(=O)CN2C(=O)CC(C)Sc3ccccc32)c(C)c1` (configuration not stated), for which the Potency entry is “inactive”. Then `Cn1ncc(Br)c1C(=O)NCc1cccs1`, with “inactive”; and `O=C(Nc1ccc(OC(F)(F)F)cc1)c1cc2c(=O)n3ccccc3nc2s1`, with “inactive”. Then `COc1ccc(C(=O)Cc2cnn(-c3ccccc3)c2)c(O)c1`, with 17.8 µM (active); and `COc1ccccc1C(=O)n1nc(-c2ccccc2)nc1N`, with “inactive”; and `Cc1ccc(C(=O)NCCNC(=O)c2ccccc2)cc1`, with “inactive”.

As for `c1ccc(-c2cn3cccnc3n2)cc1`, the Potency entry is “inactive”. Regarding `COc1cccc2cc(-c3nc(Cl)c4c5c(sc4n3)CC(C)CC5)c(=O)oc12` (configuration not stated), the Potency result is “inactive”. `CCCn1c(=N)n(CC(O)COc2ccccc2OC)c2ccccc21` (configuration not stated): the Potency result was “inactive”. As for `Cc1c(NC(=O)c2cc(=O)c3ccccc3o2)c(=O)n(-c2ccccc2)n1C`, the Potency result was “inactive”. Take `O=C(c1cc(-c2ccc(F)cc2)on1)N1CCN(c2ccc(F)cc2)CC1`: the Potency result was “inactive”.

Turning to `CCc1nn(CC(=O)N2CCN(c3cc(C)ccc3C)CC2)c(=O)c2cc3occc3n12`, the Potency result was “inactive”.

Take `O=C(CN1C(=O)COc2ccccc21)Nc1ccc(F)cc1`: the Potency entry is “inactive”.

Consider `c1c2c(cc3sc(N4CCCCC4)nc13)OCCO2`, for which the Potency is 0.501 µM (active). As for `O=C(NCCC1=CCCCC1)C1CCN(Cc2cnn(-c3ccccc3)c2-n2cccc2)CC1`, the Potency entry was “inactive”. For the molecule `COc1cc(SC)ccc1C(=O)NCCOc1ccccc1Cl`, the Potency is 12.6 µM (active). Then `N#Cc1nc(/C=C/c2ccc(F)cc2)oc1NCc1ccc(F)cc1`, with “inactive”.

As for `O=C(NCc1cccnc1)c1cccc(-c2cc3ccccc3oc2=O)c1`, the Potency entry is “inactive”.

Take `CC(C)(C)NC(=O)Cn1cnc2cc([N+](=O)[O-])ccc2c1=O`: the Potency entry was “inactive”. On to `Cc1nonc1NC(=O)CSc1nc2ccccc2cc1C#N`, for which the Potency result is “inactive”. On to `CCOc1ccc(-c2nonc2NC(=O)c2oc3ccc(CC)cc3c2C)cc1`, for which the Potency entry was “inactive”. Turning to `O=C(/C=C\c1ccc2c(c1)OCO2)NC1(C(=O)Nc2ccc3c(c2)OCCO3)CCCCC1`, the Potency entry is “inactive”. Turning to `CCC1=Nc2cc(C(=O)NCC(C)c3ccccc3)ccc2Sc2ccc(C)cc21` (configuration not stated), the Potency result was “inactive”. As for `Cc1nc2cc(NCc3cccs3)ccc2n1C`, the Potency was 7.94 µM (active).

As for `COc1ccc(C(=O)n2nc(-c3ccc(C)cc3)nc2N)cc1OC`, the Potency result was “inactive”. `c1ccc(-n2ncc3c(N4CCCC4)ncnc32)cc1`: the Potency entry was “inactive”. For `Cc1occc1C(=O)Nc1cccc(Cn2cccn2)c1`, the Potency entry is “inactive”. `O=C(COc1ccc2oc3c(c2c1)CCCC3)Nc1ccccn1`: the Potency is 20 µM (active). In the case of `Cc1ccc2nc3c(cc(C(=O)NC4CCCCC4)c(=N)n3C(C)C)c(=O)n2c1`, the Potency result is “inactive”.
